# Pf apPOL inh: Pf-apPOL DNA polymerase inhibition; 210,000 tested, 0.25% active; Recombinant Pf-apPOL, molecular beacon fluorescence, 1.5 h; inhibition, % at 10 µM
# mHTT-CaM PPI inh: inhibitors of human mutant huntingtin-calmodulin interaction. P42858. AlphaScreen His-mHTT/GST-CaM binding, luminescence. inhibition, % at 15 µM. 190,000 tested, 3.6% active;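 note: 0% = both proteins with DMSO and 100% = one protein alone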
# Target sequence (P42858 whole entry, looked up, stated change not applied): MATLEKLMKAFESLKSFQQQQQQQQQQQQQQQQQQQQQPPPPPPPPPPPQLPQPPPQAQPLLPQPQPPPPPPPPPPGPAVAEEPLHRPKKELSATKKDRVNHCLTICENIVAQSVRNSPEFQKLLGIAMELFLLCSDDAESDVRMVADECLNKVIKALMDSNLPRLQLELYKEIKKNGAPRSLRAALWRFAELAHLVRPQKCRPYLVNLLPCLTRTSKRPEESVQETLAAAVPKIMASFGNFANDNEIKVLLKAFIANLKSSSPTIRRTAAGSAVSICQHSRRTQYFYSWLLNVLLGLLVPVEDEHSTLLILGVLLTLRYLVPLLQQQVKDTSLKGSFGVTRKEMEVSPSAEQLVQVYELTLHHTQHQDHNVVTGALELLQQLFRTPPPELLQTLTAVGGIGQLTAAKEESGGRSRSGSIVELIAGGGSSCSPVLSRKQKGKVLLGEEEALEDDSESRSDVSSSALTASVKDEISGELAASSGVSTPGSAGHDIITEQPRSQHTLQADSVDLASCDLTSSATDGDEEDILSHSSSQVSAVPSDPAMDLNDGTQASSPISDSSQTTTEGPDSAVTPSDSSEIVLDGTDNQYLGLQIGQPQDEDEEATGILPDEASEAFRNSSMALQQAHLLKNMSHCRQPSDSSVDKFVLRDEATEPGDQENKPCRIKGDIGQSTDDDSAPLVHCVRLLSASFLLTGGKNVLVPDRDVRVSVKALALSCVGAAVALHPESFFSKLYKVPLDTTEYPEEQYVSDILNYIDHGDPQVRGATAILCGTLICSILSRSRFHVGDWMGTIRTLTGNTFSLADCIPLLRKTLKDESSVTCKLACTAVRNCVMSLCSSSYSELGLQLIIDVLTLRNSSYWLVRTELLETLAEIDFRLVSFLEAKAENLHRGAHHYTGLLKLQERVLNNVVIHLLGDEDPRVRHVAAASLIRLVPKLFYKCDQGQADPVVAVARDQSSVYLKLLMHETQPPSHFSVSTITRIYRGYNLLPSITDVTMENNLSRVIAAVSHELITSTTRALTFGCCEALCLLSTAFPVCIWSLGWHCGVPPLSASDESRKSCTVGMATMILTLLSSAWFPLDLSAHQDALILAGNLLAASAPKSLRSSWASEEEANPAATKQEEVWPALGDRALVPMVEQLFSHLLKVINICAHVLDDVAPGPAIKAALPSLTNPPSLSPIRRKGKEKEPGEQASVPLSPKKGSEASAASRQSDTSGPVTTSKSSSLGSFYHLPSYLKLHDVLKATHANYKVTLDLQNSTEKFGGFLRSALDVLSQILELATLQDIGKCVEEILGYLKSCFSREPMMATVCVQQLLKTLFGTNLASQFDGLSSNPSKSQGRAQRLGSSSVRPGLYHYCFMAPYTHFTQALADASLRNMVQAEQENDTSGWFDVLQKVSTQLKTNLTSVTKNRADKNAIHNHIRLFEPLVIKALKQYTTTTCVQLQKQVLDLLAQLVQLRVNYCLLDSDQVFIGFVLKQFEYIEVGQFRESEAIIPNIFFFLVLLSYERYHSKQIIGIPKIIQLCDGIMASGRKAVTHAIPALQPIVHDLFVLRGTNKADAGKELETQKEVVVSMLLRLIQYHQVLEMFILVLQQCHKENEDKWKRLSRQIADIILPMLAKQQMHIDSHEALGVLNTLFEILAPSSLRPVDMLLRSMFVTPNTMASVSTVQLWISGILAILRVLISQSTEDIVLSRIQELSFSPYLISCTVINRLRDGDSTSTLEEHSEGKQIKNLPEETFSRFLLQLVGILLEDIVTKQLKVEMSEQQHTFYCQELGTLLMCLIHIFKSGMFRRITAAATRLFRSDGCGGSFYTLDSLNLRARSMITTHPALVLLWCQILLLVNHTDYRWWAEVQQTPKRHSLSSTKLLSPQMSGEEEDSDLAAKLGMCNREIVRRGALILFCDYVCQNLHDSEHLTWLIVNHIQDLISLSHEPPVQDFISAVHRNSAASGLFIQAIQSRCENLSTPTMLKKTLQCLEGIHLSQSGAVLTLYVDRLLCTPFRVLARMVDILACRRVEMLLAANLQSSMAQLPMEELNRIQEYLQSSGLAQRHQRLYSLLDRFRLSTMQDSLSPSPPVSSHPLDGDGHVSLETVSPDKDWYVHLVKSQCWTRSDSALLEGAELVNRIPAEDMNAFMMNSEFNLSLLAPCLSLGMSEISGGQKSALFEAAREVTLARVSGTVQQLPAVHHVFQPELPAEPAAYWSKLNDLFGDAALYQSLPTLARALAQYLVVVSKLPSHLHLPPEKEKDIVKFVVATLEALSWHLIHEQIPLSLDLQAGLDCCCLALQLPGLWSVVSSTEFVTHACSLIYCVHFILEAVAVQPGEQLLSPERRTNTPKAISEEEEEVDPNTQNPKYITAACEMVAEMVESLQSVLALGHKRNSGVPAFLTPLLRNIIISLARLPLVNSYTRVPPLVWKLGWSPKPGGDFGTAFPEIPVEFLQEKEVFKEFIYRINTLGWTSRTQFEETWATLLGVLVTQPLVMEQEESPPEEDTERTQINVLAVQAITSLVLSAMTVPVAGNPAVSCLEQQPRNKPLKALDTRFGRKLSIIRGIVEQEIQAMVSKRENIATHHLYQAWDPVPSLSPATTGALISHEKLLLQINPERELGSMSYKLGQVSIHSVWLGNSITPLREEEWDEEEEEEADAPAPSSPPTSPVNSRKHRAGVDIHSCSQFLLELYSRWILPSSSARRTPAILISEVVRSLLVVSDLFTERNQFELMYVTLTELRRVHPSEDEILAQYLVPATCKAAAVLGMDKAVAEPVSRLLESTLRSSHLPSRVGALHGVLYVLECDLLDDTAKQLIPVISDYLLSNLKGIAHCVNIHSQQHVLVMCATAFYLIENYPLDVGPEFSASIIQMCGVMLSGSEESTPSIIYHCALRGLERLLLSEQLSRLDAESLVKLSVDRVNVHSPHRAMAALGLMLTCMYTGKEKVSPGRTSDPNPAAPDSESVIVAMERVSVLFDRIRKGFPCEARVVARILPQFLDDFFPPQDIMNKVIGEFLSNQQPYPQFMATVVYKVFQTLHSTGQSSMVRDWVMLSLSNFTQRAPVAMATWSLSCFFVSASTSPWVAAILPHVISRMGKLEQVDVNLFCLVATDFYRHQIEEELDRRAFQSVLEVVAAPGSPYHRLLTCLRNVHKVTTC
# * marks the source's active call; other numbers are inactive results; x = not tested or not shown. An excerpt weighted towards active compounds, which were near 3.5% of everything screened. Cut-off read from the data, not from the text of the source: active = inhibition above about 50%; inactive = the rest.
SMILES,Pf apPOL inh,mHTT-CaM PPI inh
CC(=O)NC(c1ccco1)c1cc([N+](=O)[O-])c2cccnc2c1O (centres undefined),-5,100*
NNc1nc(Nc2ccccc2)nc(N2CCCCC2)n1,-4,99*
COc1ccc(C=C2Oc3c(ccc4c3CN(CCN3CCOCC3)CO4)C2=O)c(OC)c1,-36,55*
Oc1ccc(Cl)cc1C1CC(c2ccc(Cl)cc2)=NC2(CCNCC2)N1 (centres undefined),-6,66*
Cc1ccc(NCC(O)Cn2c(C)c(C)c3ccccc32)c(C)c1 (centres undefined),-8,82*
O=C(Nc1cc(-c2ccccn2)no1)c1ccc(Cl)cc1,1,10
CC(C)CN1CCn2cc(C(=O)NCc3cccnc3)nc2C1,-1,-2
CC1CN(S(=O)(=O)c2ccc3[nH]c4c(c3c2)CCCC4)c2ccccc2O1 (centres undefined),-4,96*
C[C@H](c1ccccc1)N1C[C@H](COCc2ccccc2)Oc2cc(N3CC[C@@H](O)C3)ccc2S1(=O)=O,11,54*
CCN(CC)S(=O)(=O)c1cc(C(=O)Nc2cccc([N+](=O)[O-])c2)ccc1Cl,-1,2
COC(=O)[C@H](C(C)C)N(CCc1cn(Cc2ccc(C)cc2)nn1)S(=O)(=O)c1ccccc1Br,-7,-1
Cc1c(C(=O)Nc2c3c(nn2C(C)(C)C)CSC3)cccc1[N+](=O)[O-],3,92*
Cc1cccc(-n2nc3c(c2NC(=O)c2ccccc2Br)CS(=O)(=O)C3)c1C,-7,-1
CCn1cnc2ccc(-c3noc(-c4ccccc4)n3)cc21,-19,28
CC(=O)N(CCN1CCOCC1)c1nc2c(C)cc(Cl)cc2s1,-1,10
Cc1cccc(C2=NN(c3ccc(Br)cc3)[C@@H](C(=O)N3CCOC3=O)[C@@H]2c2ccccc2)c1,0,-78
CC(C)C[C@@H](COc1ccccc1)N1CCN(CCc2ccccc2)CCC1=O,-10,84*
CCOc1cc(C2c3sc(=O)[nH]c3SC3C4CCC(C4)C23)ccc1O (centres undefined),-6,100*
O=C(CSc1ccccn1)c1ccc2c(c1)OCO2,-2,-8
CC1(C)CC(=O)C2=C(C1)c1c(ccc3ncccc13)NC2c1ccc(Br)cc1 (centres undefined),3,25
Cc1ccc(C(=O)N2CCN(S(=O)(=O)c3ccc(C)cc3)C2c2ccc(N(C)C)cc2)cc1 (centres undefined),1,50*
CCCC1c2ccc(C)n2CCN1C(=O)Nc1ccc(C)c(F)c1 (centres undefined),4,10
Cc1ccc(COCc2nn(C)c3c2CN(C(=O)Nc2cccc(Cl)c2)CC3)cc1,-1,9
Cc1cc(C)cc(NC(=O)Nc2nccn(-c3ccc4c(c3)CCC4)c2=O)c1,-1,-1
COc1ccc(CCNC(=O)COc2ccc3c(c2)C(=O)CC3)cc1OC,-2,-5
SMILES,Pf apPOL inh,mHTT-CaM PPI inh
O=C(O)C1C2CCC(C2)C1C(=O)Nc1ccc([N+](=O)[O-])cc1 (centres undefined),4,4
Cc1ccc(NC(=O)C2CCN(c3cc(N4CCOCC4)ncn3)CC2)cc1,-3,15
Cc1ccccc1-c1nc(C2CCN(C(=O)Cc3ccc(Cl)cc3)CC2)no1,-2,5
Cc1ccc(C2=NN(C(=O)CN3CCCC3)C(c3ccc4c(c3)OCO4)C2)cc1 (centres undefined),-7,32
Cc1ccc(NC(NC(=O)c2cccs2)C(=O)c2ccccc2)cc1C (centres undefined),-1,-3
N#CC(C#N)=C1C(Cl)=C(N2CCCCC2)c2ccccc21,3,56*
CC1(C)CC(=O)C2=C(C1)OC(N)=C(C#N)C2c1ccc(Br)cc1 (centres undefined),-5,4
COc1ccc(-c2csc(/C(C#N)=C/c3ccc(O)c(O)c3)n2)cc1OC,11,81*
O=C(Nc1ccc([N+](=O)[O-])cc1)c1cc(S(=O)(=O)N2CCCCC2)ccc1Br,1,3
COc1ccc(-c2[nH]nc3c2C(c2ccc(C(F)(F)F)cc2)C(C#N)=C(N)O3)cc1OC (centres undefined),1,100*
O=C1OCCN1C(=O)[C@H]1[C@H](c2ccc([N+](=O)[O-])cc2)C(c2ccc(F)cc2)=NN1c1ccccc1,-8,54*
O=C(CCCOc1ccc(Cl)cc1)Nc1nccs1,52*,-4
C#CCCN([C@H](C(=O)OC)[C@@H](C)CC)S(=O)(=O)c1ccccc1Br,0,-2
CCn1c(C(=O)NC2CC2)cc2occc21,-8,2
CCN1CCCC1CN1C(=O)CCc2c(C)nc(-c3ccncc3)nc21 (centres undefined),0,7
CC(=O)N(C1=C(Nc2ccccc2)C(=O)c2ccccc2C1=O)c1ccccc1,-3,55*
CCCn1cnnc1C1CCCCN1C(=O)CCc1ccccc1OC (centres undefined),-1,4
CC(C)(C)N1Cc2nnn(Cc3ccccc3)c2-c2cc(F)ccc2S1(=O)=O,-2,-6
COc1ccccc1C(=O)N1CCC(c2nc(CNC(=O)C(C)C)cs2)CC1,-8,2
O=C(Nc1ccc(-c2nc3ccccc3s2)cc1)c1ccccc1F,2,5
C=CCNC(=O)Cc1ccccc1OC,2,2
COCCCNC(=O)c1ccc2c(c1)NC(=O)C(N1CCOCC1)S2 (centres undefined),-15,-7
Cc1ccc(C2CC(c3ccccc3C)n3nnnc3N2)cc1 (centres undefined),-6,23
O=C(C1CC1)N1CCc2cc(Br)cc(S(=O)(=O)NC3CCCC3)c21,-5,7
Cc1cc(I)c(O)c(C=Nc2cc(C)ccc2O)c1,-6,45
SMILES,Pf apPOL inh,mHTT-CaM PPI inh
O=C(NCc1ccccc1)NCC(O)c1ccc(C(F)(F)F)cc1 (centres undefined),-33,-10
Cc1ccc(-c2ccc(C=O)o2)c(Br)c1,-7,-8
Cc1nc(C23CC4CC(CC(C4)C2)C3)cs1,-5,-17
O=[N+]([O-])c1ccccc1C1Nc2ccc(Br)cc2C2C=CCC21 (centres undefined),-25,57*
O=C(NCc1ccncc1)C(O)(c1ccccc1)c1ccccc1,1,-3
COc1cc(C=C2Oc3cc(C)cc(O)c3C2=O)cc(OC)c1OC,-1,42
CN1CCN(C(CNC(=O)NCc2ccccc2)c2ccc3c(c2)CCCN3C)CC1 (centres undefined),-12,37
C[C@H]1[C@@H]2C[C@H]([C@H]3CCCCN31)[C@H](OC(=O)NCc1ccc(Cl)cc1)C2,-8,53*
C=CCc1c(C)nc(-c2ccc(F)c(Cl)c2)[nH]c1=O,-6,x
O=C(/C=C/c1ccccc1)Nc1c2c(nn1-c1ccc(F)cc1)CSC2,-9,76*
COc1ccccc1NC(=O)N1CCc2c(c3cc(F)ccc3n2C)C1,-4,82*
Cc1ccc(CNC(=O)C2(C)CCCN(C(=O)Nc3cc(Cl)ccc3C)C2)cc1 (centres undefined),2,-8
N#Cc1c(-c2ccc(Nc3ccccc3)cc2)nn(-c2ccccc2)c1N,2,53*
CCOC(=O)c1c(Nc2ccccc2F)sc(C(=O)c2ccc(Cl)cc2)c1N,-1,x
COc1ccc(-c2cc3nc4c(c(=O)n3[nH]2)CCN(C(=O)Nc2cccc(F)c2C)C4)cc1,-2,9
N#CC1=C(N)Oc2cc(N)ccc2C1c1cc(Br)cs1 (centres undefined),-2,13
CC1=NN(c2ccccc2)C(=O)/C1=C/c1ccc(-c2ccccc2Cl)o1,-2,8
O=C(c1ccc(S(=O)(=O)N2CCCCC2)cc1)N1CCN(c2ccccc2)CC1,-21,100*
O=Cc1ccc(OCc2ccc(C(=O)O)cc2)c(Cl)c1,-13,3
CNC1C(O)C(NC)C2OC3(O)C(=O)CC(C)OC3OC2C1O (centres undefined),83*,x
O=[N+]([O-])c1cccc(C=Nc2cccc(Cl)c2Cl)c1O,-4,5
